Test results from ChEMBL document CHEMBL3988442, “University of Dundee, Small-Polar-MMV Screening Library” (2021).
For some assays here: Potency and affinity values are given separately.

Legend:
Design in all cases: scale not given: direction of the effect not stated beside the values
[1] = target: Protein translocase subunit SecA (Escherichia coli (strain K12)) (UniProt P10408); experiment: Assay to Identify E. coli SecA ATPase Inhibitors; type: functional; settings: 30 µM
[2] = target: T1, Ubiquitin-activating enzyme e1, putative (Leishmania donovani (strain BPK282A1)) (UniProt E9BSI1); experiment: Leishmania donovani Ubiquitin Activating Enzyme (LdE1); type: functional; settings: 30 µM
T1 sequence (whole entry): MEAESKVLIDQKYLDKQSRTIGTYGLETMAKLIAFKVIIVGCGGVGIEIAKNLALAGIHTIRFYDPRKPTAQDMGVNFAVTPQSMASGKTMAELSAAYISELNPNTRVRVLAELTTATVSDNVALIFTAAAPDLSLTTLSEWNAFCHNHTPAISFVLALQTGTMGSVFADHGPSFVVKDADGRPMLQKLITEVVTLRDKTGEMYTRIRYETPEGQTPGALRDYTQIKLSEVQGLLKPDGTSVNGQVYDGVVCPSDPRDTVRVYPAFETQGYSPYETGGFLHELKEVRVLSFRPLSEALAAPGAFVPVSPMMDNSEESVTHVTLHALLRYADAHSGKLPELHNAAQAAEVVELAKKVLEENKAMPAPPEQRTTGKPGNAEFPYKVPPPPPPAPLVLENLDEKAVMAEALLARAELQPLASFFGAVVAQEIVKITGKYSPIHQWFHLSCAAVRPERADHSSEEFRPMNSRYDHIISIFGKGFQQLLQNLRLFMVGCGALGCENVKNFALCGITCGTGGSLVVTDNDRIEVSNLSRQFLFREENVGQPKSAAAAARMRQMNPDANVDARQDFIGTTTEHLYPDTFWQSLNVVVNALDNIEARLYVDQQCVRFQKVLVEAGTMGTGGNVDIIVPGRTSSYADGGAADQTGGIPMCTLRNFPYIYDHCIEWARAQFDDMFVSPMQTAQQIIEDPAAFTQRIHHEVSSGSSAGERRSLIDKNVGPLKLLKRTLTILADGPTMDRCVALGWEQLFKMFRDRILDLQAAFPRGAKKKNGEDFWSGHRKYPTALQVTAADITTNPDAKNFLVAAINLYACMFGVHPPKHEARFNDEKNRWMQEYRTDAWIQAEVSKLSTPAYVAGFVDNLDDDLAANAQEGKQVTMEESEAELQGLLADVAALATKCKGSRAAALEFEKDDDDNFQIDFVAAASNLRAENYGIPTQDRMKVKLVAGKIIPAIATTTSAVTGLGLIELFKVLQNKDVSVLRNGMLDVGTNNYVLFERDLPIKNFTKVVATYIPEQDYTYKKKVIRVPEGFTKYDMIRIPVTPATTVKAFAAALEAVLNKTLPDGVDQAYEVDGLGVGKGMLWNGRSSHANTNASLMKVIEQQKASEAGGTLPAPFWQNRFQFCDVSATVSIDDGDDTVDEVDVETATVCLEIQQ

[3] = target: AMP-activated protein kinase, AMPK (Homo sapiens) (UniProt P54646+O43741+P54619+Q9UGJ0+Q9Y478+Q13131+Q9UGI9); experiment: AMP-dependent Kinase enzyme assay. An in vitro enzyme assay that detects ADP turnover that is directly proportional to AMPK activity. This uses naive AMPK that is activated during the assay with MK-8722; type: functional; settings: 30 µM
[4] = target: Sialic acid-binding Ig-like lectin 9 (Homo sapiens) (UniProt Q9Y336); experiment: Hs-Siglec9 ALPHAscreen SOP 20170721; settings: 10 µM
Trypanosoma cruzi = experiment: Trypanosoma cruzi phosphomannomutase and mannose-1-phosphate guanylyltransferase assay; type: functional; settings: 10 µM
[5] = target: T2, Arginase-2, mitochondrial (Homo sapiens) (UniProt P78540); experiment: in vitro enzyme assay to detect the production of urea directly proportional to the activity of Arginase II; type: functional; settings: 33.3 µM; also: in the data most compounds retested in dose-response had high values
T2 sequence (whole entry): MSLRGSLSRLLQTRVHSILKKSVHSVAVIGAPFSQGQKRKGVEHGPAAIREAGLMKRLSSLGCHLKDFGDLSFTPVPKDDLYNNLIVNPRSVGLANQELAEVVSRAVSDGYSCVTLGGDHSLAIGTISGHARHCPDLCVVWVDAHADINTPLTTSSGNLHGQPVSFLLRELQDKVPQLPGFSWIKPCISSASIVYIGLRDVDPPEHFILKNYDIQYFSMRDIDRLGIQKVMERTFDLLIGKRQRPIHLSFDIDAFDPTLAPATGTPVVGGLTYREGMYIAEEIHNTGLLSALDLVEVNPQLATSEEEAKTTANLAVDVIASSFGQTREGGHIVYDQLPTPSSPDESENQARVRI

[6] = target: T3, Proteasome subunit beta (Trypanosoma cruzi) (UniProt O96673); experiment: Trypanosoma cruzi proteasome chymotrypsin-like activity (TcProtChymo) assay.; also: in the data most compounds retested in dose-response had high values; type: functional; settings: 9.37 µM
T3 sequence (whole entry): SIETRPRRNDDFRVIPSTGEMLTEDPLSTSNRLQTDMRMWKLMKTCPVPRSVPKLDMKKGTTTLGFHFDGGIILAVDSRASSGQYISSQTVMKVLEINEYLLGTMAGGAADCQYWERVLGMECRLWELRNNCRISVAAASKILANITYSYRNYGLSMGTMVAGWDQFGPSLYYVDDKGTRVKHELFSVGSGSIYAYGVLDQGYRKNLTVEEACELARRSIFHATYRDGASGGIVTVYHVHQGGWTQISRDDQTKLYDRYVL

Homo sapiens = species: Homo sapiens; experiment: To identify inhibition of the IFN signalling (Jak-Stat) pathway via expression of an eGFP reporter gene under the control of an IFN-stimulated response element (ISRE) containing MxA promoter.; type: functional; settings: 30 µM
[7] = target: T4, Tyrosyl-tRNA synthetase, putative (Trypanosoma cruzi (strain CL Brener)) (UniProt Q4DSP6); experiment: Trypanosoma cruzi tyrosyl tRNA synthetase (TcYRS) _High Tyrosine SOP; type: functional; settings: 30 µM; also: in the data most compounds retested in dose-response had high values
T4 sequence (whole entry): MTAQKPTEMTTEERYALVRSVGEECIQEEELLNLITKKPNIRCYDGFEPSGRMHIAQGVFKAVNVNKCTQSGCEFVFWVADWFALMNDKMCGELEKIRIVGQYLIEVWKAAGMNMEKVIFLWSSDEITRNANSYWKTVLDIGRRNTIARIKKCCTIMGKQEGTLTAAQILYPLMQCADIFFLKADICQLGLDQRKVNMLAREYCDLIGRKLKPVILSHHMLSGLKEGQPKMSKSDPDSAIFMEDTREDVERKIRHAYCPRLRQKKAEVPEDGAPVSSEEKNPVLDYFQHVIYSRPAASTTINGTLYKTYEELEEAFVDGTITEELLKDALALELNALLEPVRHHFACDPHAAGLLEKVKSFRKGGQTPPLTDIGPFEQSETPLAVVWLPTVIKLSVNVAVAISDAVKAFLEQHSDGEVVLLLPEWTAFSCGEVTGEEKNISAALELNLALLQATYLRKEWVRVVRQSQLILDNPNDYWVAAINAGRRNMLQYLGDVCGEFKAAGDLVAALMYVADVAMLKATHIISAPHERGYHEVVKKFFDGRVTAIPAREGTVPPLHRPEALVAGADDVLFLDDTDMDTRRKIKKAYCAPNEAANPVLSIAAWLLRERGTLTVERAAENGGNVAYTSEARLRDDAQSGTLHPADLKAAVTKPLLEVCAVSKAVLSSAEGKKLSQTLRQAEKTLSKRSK

[8] = target: T4, Tyrosyl-tRNA synthetase, putative (Trypanosoma cruzi (strain CL Brener)); experiment: Trypanosoma cruzi tyrosyl tRNA synthetase (TcYRS) SOP; type: functional; settings: 30 µM
[9] = target: Chromo domain-containing protein 1 (Saccharomyces cerevisiae (strain ATCC 204508 / S288c) (Baker's yeast)) (UniProt P32657); experiment: ScCHD-1 Enzyme Inhibition Assay; type: functional; settings: 30 µM; also: in the data most compounds retested in dose-response had high values
Chromo domain-containing protein 1 (Saccharomyces cerevisiae (strain ATCC 204508 / S288c) (Baker's yeast)), sequence (P32657 whole entry, the tested form may be a part): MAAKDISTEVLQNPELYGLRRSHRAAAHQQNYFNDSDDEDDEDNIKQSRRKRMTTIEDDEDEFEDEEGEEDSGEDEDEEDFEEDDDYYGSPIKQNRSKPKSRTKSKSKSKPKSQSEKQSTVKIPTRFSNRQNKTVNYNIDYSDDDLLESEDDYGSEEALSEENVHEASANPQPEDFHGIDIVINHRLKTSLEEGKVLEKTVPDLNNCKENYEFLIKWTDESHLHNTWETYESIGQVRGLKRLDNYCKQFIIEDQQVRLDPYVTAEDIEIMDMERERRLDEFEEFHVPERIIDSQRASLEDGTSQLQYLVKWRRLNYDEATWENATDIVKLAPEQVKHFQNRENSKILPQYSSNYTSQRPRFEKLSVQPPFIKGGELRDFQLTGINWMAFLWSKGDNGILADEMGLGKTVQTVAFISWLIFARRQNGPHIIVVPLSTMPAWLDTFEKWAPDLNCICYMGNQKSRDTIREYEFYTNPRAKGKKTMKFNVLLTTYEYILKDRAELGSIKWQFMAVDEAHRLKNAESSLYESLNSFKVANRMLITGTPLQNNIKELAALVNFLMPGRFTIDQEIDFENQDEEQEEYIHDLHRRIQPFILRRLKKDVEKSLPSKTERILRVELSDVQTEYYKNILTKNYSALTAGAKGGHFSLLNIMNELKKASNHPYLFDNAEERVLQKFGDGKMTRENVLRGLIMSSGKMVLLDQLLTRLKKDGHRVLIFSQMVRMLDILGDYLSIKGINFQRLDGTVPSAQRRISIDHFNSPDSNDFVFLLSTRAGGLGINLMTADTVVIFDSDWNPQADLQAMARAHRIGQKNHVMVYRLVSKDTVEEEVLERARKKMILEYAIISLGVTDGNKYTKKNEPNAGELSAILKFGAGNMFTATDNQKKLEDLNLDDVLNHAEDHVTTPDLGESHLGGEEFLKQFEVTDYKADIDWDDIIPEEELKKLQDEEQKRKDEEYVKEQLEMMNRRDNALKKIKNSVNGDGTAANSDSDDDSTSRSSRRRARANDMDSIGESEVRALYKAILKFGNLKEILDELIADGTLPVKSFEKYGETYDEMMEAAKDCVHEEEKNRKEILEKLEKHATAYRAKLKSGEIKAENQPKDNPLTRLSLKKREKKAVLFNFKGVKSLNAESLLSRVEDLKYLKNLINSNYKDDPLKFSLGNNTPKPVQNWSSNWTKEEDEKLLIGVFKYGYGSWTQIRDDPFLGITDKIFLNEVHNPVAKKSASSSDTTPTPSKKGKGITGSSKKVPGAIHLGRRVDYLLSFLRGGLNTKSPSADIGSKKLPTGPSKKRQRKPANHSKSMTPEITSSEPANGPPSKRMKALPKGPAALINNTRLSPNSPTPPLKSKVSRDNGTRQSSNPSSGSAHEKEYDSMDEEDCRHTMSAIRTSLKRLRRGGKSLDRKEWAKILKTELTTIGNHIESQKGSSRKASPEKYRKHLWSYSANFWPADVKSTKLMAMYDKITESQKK

Protein translocase subunit SecA (Escherichia coli (strain K12)), sequence (P10408 whole entry): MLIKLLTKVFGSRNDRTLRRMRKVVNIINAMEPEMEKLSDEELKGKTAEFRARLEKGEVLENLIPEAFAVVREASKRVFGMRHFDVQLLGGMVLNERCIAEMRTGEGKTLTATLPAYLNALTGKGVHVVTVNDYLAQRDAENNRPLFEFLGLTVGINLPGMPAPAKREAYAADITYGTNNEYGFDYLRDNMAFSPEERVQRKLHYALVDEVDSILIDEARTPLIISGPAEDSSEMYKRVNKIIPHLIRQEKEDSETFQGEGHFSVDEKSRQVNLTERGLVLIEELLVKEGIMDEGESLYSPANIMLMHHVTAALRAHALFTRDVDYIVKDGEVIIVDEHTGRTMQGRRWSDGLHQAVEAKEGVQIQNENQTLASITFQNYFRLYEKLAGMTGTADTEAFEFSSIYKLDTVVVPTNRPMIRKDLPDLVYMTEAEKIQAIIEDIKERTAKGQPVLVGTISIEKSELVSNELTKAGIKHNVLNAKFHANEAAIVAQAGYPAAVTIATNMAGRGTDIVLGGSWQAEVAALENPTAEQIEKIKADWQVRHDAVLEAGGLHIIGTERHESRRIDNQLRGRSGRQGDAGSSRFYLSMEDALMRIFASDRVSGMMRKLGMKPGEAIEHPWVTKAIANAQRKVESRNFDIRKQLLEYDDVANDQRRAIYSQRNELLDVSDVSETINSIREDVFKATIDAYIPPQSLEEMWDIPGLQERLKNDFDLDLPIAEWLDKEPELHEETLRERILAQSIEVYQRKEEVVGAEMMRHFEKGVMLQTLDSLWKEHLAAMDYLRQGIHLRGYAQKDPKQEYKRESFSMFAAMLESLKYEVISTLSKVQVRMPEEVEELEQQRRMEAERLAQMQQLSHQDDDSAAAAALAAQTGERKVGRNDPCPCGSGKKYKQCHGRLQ
Sialic acid-binding Ig-like lectin 9 (Homo sapiens), sequence (Q9Y336 whole entry): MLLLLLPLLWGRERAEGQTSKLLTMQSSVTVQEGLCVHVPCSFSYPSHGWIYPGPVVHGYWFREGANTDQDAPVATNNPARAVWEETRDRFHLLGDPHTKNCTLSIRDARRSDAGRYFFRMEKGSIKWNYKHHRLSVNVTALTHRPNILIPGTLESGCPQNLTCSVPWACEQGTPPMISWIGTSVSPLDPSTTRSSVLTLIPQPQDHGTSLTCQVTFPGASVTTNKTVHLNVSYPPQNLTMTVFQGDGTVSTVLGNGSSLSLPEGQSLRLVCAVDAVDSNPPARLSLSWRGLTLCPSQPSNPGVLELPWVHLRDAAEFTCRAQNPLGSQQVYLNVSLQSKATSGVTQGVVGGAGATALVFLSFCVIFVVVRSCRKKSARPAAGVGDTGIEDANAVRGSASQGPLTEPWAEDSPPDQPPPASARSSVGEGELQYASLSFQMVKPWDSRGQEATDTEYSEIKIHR

Compound | Percent Effect [1] | Percent Effect [2] | Percent Effect [3] | Percent Effect [4] | Percent Effect (Trypanosoma cruzi) | Percent Effect [5] | Percent Effect [6] | Percent Effect (Homo sapiens) | Percent Effect [7] | Percent Effect [8] | Percent Effect [9]
Cc1c[nH]c(CN(C)C(=O)C2CC(=O)N(Cc3ccncc3)C2)n1 (stereo unspecified) | -3.45% | 5.41% | -2.63% | -5.87% | -5.77% | -1.24% | 8.33% | 0.971% | -1.07% | 1.24% | -4.02%
O=C(c1ccccn1)N1Cc2nccn2CC(COc2cccnc2)C1 (stereo unspecified) | 0.812% | 13.3% | 0.132% | 2.56% | -0.193% | -54.7% | 4.96% | 20.5% | 4.17% | 15% | -4.96%
CC(C)COCC(NC(=O)c1ccccn1)c1ccco1 (stereo unspecified) | -2.06% | 13.5% | -1.56% | 0.407% | 4.62% | -8.02% | 5.04% | 5.29% | 9.36% | 16.1% | -8.79%
Cc1ccc(C)c(C(=O)CN2C(=O)c3ccccc3CS2(=O)=O)c1 | -0.543% | -2.7% | -3.5% | 9.17% | 5.79% | 0% | 18.1% | 12% | -36.5% | -41.5% | 22.1%
c1csc(-c2nc(CN3CCOC(Cn4cccn4)C3)co2)c1 (stereo unspecified) | -4.59% | 18.9% | -12.4% | 19.6% | 6.32% | -8.82% | 9.01% | 16.2% | 7.39% | 23.5% | -11.2%
N#Cc1ccc(C(=O)N2CC[C@H]3[C@@H]2CCC(=O)N3c2cccnc2)cc1 | -4.52% | 13.5% | 3.21% | -7.6% | -2.44% | 3.5% | 18.3% | -4.58% | 1.08% | 12.8% | -4.36%
COCCn1ccnc1C1CCCN(C(=O)CSCC2CC2)C1 (stereo unspecified) | -1.08% | 6.94% | -7.23% | -0.00565% | 4.37% | 0% | 19.1% | 1.07% | 3.16% | 7.69% | -0.19%
CC(Cn1ccnc1)NC(=O)N1CCN(Cc2cccnc2)CC1 (stereo unspecified) | -5% | 18.4% | -6.12% | 5.79% | 8.46% | -3.83% | 11.5% | 4.46% | 7.35% | 19.5% | -10.3%
O=C(NC1CC1)[C@@H]1CCO[C@@H]2CCN(C3CCOCC3)C[C@H]21 | -7.35% | 2.6% | 3.75% | 6.23% | 4.62% | 5.52% | 8.49% | -3.98% | 6.45% | 13.6% | 0.47%
Cc1ccc2c(c1)CN(C(=O)c1ccccc1F)C(CN(C)C)CO2 (stereo unspecified) | -0.708% | 12.2% | 14.3% | -7.4% | -5.73% | -4.41% | 11.7% | 0.0165% | 1.07% | 3.9% | -10%
O=C(NCC1CC1)N1CCN(Cc2ccc3c(c2)OCCO3)CC1 | -2.95% | 5.26% | 1.09% | 12.6% | 3.08% | 1.08% | 4.99% | 20% | 3.45% | 13.6% | 0.382%
CNS(=O)(=O)c1ccc(C(=O)N2CCCC(n3cccn3)C2)cc1 (stereo unspecified) | -7.19% | 13.2% | -7.33% | 8.86% | 4.89% | -4.21% | 2.17% | 1.3% | 3.43% | 17.1% | -14.7%
CS(=O)(=O)NC[C@]12COC[C@H]1CN(C(=O)c1ccoc1)C2 | -3.11% | 7.79% | 7.55% | 7.59% | -1.87% | 4.52% | 10.6% | 21.3% | 5.29% | 11.5% | -4.91%
O=C(NCCNc1ncccn1)Nc1cc(C(F)(F)F)c[nH]c1=O | -4.49% | 8.11% | 2.74% | 1.17% | 1.02% | -2.4% | 0.539% | 8.76% | 6.93% | 15.8% | -3.38%
OC(CN1CCC(c2ccn[nH]2)CC1)c1cccc(F)c1 (stereo unspecified) | 1.18% | 12.7% | 4.09% | 4.6% | -3.49% | 6.84% | 6.31% | 13.5% | 5.42% | 11.4% | -4.54%
CC(C)c1ncc2c(n1)CN(Cc1ccc(C(N)=O)cc1)CC2 | -5.85% | 18.4% | -25.7% | -1.87% | 10.7% | -2.68% | 11.5% | 11.1% | 12.2% | 19.5% | -14.2%
